These results are taken from PubChem BioAssay (Tox21).

Results filed as inconclusive are left out. Some compounds were tested as several samples or in several runs, with calls that do not always agree. Calls of active or inactive are those of the source. Unless noted, calls follow the shape of the dose curve; as a rule, active = well fitted curve in the direction sought with a large enough effect in the repeat runs; inconclusive = weak or mixed curves; inactive = no such curve, though single readings can be large; an effect the other way counts as inactive or inconclusive.

Experiment [1] can be described thus: qHTS assay to identify small molecule antagonists of the estrogen related receptor (ERR) signaling pathway from Tox21 library - cell viability counter screen (AID 1224834). Also: nearly all actives have a fitted effect of over 30% in size. The essentials:
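Viability readout (CellTiter-Fluor fluorescence, 30 min at 37 C) multiplexed with the ERR assay; cells treated 17.5 h at 37 C with compounds delivered in DMSO.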
A general note: In qHTS, concentration-response curves come from the screen itself.

The target of experiment [2] is Luciferin 4-monooxygenase (Photinus pyralis) (UniProt P08659). In words: qHTS assay to identify small molecule inhibitors of firefly luciferase (AID 1224835). Also: nearly all actives have a fitted effect of over 25% in size. Also: potency is read from the fitted curve at half-maximal effect. A digest of the protocol: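 Biochemical qHTS: compounds run as interplate titrations against purified firefly enzyme, with D-luciferin and ATP each at its KM concentration. Light output recorded by CCD imaging.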
Sequence of Luciferin 4-monooxygenase (Photinus pyralis) (P08659 whole entry, looked up): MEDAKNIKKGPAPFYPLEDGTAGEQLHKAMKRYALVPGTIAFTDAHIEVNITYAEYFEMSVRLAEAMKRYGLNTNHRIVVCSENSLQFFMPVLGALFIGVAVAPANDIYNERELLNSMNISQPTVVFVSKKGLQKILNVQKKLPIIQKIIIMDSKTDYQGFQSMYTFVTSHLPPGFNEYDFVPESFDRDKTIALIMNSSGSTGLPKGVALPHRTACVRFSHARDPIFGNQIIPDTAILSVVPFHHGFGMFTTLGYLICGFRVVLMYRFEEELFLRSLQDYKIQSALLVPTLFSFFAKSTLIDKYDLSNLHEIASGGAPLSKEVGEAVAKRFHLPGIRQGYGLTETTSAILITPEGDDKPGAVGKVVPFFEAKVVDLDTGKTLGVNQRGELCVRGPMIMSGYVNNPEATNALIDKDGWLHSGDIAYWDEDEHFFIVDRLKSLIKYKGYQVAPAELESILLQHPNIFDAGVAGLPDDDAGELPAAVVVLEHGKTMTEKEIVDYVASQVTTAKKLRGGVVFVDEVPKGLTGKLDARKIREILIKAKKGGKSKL

The nature of experiment [3]: qHTS assay to identify small molecule agonists of the constitutive androstane receptor (CAR) signaling pathway - cell viability counter screen (AID 1224836). Also: series mostly up to about 92 µM; nearly all actives have a fitted effect of over 45% in size. A digest of the protocol:
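Using CellTiter-Fluor, viability of HepG2 cells harbouring hCAR and CYP2B6-2.2kb was measured following 23 h incubation with a 15-concentration compound series plus PK11195 (0.75 uM final).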

Experiment [4] can be described thus: qHTS assay to identify small molecule antagonists of the constitutive androstane receptor (CAR) signaling pathway - cell viability counter screen (AID 1224837). Also: series mostly up to about 92 µM; nearly all actives have a fitted effect of over 45% in size. The essentials: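 Fluorescence from CellTiter-Fluor served as the viability signal. Human hepatoma HepG2 cells stably bearing hCAR and CYP2B6-2.2kb received compound plus CITCO (50 nM final) for 23 hr.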

Experiment [5] addresses Nuclear receptor subfamily 1 group I member 3 (Homo sapiens) (UniProt Q14994). As to the kind of experiment: qHTS assay to identify small molecule antagonists of the constitutive androstane receptor (CAR) signaling pathway (AID 1224838).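 Also: HepG2 cells stably expressing hCAR with CYP2B6 luciferase reporter stimulated by CITCO; nearly all actives have a fitted effect of over 40% in size.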 The essentials: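 Quantitative HTS in double-stable HepG2-CYP2B6-hCAR cells. After 4 h plating, cells get compound (15 concentrations) and CITCO at 50 nM final, incubate 24 h at 37 C, then ONE-Glo luminescence is read.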

Experiment [6] has the same target. As to the kind of experiment: qHTS assay to identify small molecule agonists of the constitutive androstane receptor (CAR) signaling pathway (AID 1224839). Also: nearly all actives have a fitted effect of over 15% in size. Also: potency is read from the fitted curve at half-maximal effect. A digest of the protocol:
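Double-stable HepG2 cells (hCAR, CYP2B6-2.2kb) seeded 4 h before compound addition. Exposure 24 h with 0.75 uM PK11195 final. Luciferase detected by ONE-Glo.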

Experiment [7] is described as follows: qHTS assay to identify small molecule antagonists of the estrogen related receptor signaling pathway with the pleiotropic PPARgamma coactivator (PGC) from Tox21 10K library - cell viability counter screen (AID 1224840; active = well fitted cell-killing curve with a large enough effect in the repeat runs, not every such curve was filed as active; also: nearly all actives have a fitted effect of over 40% in size). The essentials: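 Compounds in DMSO, alongside positive and negative controls, were pinned onto PGC/ERR cells (2,000 per well). Exposure lasted 17.5 hours at 37 C, followed by a 30-minute CellTiter-Fluor incubation and fluorescence reading.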

Experiment [8] has as its target Thyrotropin receptor (Homo sapiens) (UniProt P16473). As to the kind of experiment: qHTS assay to identify small molecule agonists of the thyroid stimulating hormone receptor (TSHR) signaling pathway (AID 1224843; calls by dose curve; also: nearly all actives have a fitted effect of over 45% in size). A digest of the protocol: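 TSHR-HEK293 cells in agonist mode, 30 min room-temperature step, then cAMP measured by competitive HTRF (cAMP-d2 with anti-cAMP cryptate) after 1 h at room temperature. Tested at 15 concentrations in triplicate.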

A short description of experiment [9]: qHTS assay to identify small molecule antagonists of the estrogen related receptor signaling pathway with the pleiotropic PPARgamma coactivator (PGC) from Tox21 10K library (AID 1224841; call rule not given here; also: series mostly up to about 92 µM; actives are mostly falling curves and most rising ones were filed inactive; nearly all actives have a fitted effect of over 50% in size). The essentials:
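Compound exposure ran 18 hours at 37 C in PGC/ERR cells (2,000/well) that had first rested 6 hours in a 37 C/5% CO2 incubator. Luciferase activity was then detected with One-Glo after a 30-minute room-temperature step.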

Experiment [10] can be described thus: qHTS assay to identify small molecule agonists of the estrogen related receptor signaling pathway with the pleiotropic PPARgamma coactivator (PGC) from Tox21 10K library (AID 1224842). Also: nearly all actives have a fitted effect of over 15% in size. The essentials: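 PGC/ERR reporter cell line, 2,000 cells per well, incubated 6 h at 37 C before 23 nL compound in DMSO was added. After 18 h at 37 C, One-Glo luminescence read following 30 min at room temperature.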

Sequence of Nuclear receptor subfamily 1 group I member 3 (Homo sapiens) (Q14994 whole entry, looked up): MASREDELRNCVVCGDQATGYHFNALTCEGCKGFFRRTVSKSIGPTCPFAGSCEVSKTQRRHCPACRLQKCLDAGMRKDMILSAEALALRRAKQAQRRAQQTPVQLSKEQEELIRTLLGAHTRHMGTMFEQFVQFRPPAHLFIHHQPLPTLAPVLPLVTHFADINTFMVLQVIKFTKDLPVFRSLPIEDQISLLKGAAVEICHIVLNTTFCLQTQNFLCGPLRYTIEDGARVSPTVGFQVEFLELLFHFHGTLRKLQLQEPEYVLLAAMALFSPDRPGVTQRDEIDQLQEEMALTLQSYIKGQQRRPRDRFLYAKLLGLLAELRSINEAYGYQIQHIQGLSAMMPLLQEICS
Sequence of Thyrotropin receptor (Homo sapiens) (P16473 whole entry, looked up): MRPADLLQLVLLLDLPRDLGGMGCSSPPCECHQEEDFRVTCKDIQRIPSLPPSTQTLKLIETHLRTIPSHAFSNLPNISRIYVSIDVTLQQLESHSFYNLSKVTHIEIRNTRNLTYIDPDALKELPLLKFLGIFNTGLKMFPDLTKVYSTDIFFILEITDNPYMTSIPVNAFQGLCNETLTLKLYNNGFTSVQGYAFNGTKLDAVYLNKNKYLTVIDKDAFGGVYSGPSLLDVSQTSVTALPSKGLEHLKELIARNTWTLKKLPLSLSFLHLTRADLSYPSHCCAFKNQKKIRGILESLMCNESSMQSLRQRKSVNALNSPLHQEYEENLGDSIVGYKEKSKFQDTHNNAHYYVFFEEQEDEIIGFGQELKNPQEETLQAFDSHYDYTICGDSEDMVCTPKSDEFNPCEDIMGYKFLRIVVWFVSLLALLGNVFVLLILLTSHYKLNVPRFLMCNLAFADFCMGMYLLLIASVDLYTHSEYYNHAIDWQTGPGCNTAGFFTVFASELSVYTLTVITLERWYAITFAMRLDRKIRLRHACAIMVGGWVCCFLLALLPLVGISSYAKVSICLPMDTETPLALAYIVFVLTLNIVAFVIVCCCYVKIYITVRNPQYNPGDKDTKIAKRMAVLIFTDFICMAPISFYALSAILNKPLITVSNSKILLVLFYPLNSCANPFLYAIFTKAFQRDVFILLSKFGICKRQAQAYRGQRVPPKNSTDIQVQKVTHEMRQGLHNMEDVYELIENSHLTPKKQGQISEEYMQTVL

With `CCN(CCO)CCO`, the Potency result in [1], in experiment [2], in [3], in experiment [4], in experiment [5] and in [6] was “inactive” each time. The Potency entry in [7] and in experiment [8] was “inactive” each time.
Take `CCCC[N+](=O)[O-]`: the Potency entry in experiment [1], in [2], in experiment [3], in experiment [4], in experiment [5] and in [6] was “inactive” throughout. Moreover, the Potency result in experiment [7], in [9] and in experiment [10] was “inactive” in each case.
For `ClC(Cl)(Cl)Cl`, the Potency entry in experiment [1], in experiment [2], in [3], in experiment [4], in experiment [5] and in [6] was “inactive” throughout. Besides, the Potency entry in [7], in [9], in experiment [10] and in experiment [8] was “inactive” throughout.
For `CC(C)(C)c1cc(O)ccc1O`, the Potency result in [1], in [3], in experiment [4] and in experiment [5] was “inactive” in each case. For the same compound, in [2], the Potency was 71 µM (active) and inactive.
For the compound `C[C@]12C=CC(=O)C=C1CC[C@@H]1[C@@H]2CC[C@@]2(C)[C@H]1CC[C@]2(C)O`, the Potency entry in experiment [1], in [2], in experiment [3], in experiment [4], in experiment [5] and in experiment [6] was “inactive” throughout. Moreover, the Potency result in [7], in experiment [9] and in [10] was “inactive” throughout.
As for `CC(C)c1ccc(O)cc1`, the Potency entry in experiment [1], in experiment [2], in experiment [3], in experiment [4], in [5] and in [6] was “inactive” each time. Moreover, the Potency result in [7], in experiment [9], in experiment [10] and in [8] was “inactive” in each case.
For `CC(C)(C1CCC(O)CC1)C1CCC(O)CC1` (stereo not given), the Potency entry in [1], in experiment [2], in experiment [3], in experiment [4] and in experiment [5] was “inactive” each time. Also, the Potency in experiment [6] was 19.3 µM (active).
As for `CCc1ccc(C2CCNCC2)cc1`, the Potency entry in experiment [1], in experiment [2], in experiment [3] and in experiment [4] was “inactive” each time.
As for `COc1cc(CC(C)N)cc(OC)c1OC` (stereo not given), the Potency result in [1], in [2], in experiment [3], in experiment [4], in experiment [5] and in experiment [6] was “inactive” throughout. Besides, the Potency entry in experiment [7], in experiment [9] and in [10] was “inactive” in each case.
As for `N#CN`, the Potency result in experiment [1], in [2], in [3], in experiment [4], in [5] and in [6] was “inactive” in each case. The Potency entry in experiment [7] is “inactive”.
Turning to `CC1NCCOC1c1ccccc1` (stereo not given), the Potency result in experiment [1], in experiment [2], in [3], in experiment [4], in experiment [5] and in [6] was “inactive” throughout. The Potency result in experiment [7], in experiment [9] and in [10] was “inactive” throughout.
For the compound `CCC(C)C(C)(COC(N)=O)COC(N)=O` (stereo not given), the Potency result in experiment [1], in [2], in experiment [3], in experiment [4], in experiment [5] and in [6] was “inactive” in each case. For the same compound, the Potency entry in [7], in experiment [9], in experiment [10] and in [8] was “inactive” each time.
Turning to `O=C(CCl)NCO`, the Potency entry in experiment [1], in experiment [2], in experiment [3], in [4], in [5] and in [6] was “inactive” in each case. Moreover, the Potency entry in [7], in experiment [9] and in [10] was “inactive” throughout.
On to `COP(=O)(O)OC`, for which the Potency result in experiment [1], in experiment [2], in experiment [3], in experiment [4], in experiment [5] and in [6] was “inactive” in each case. Moreover, the Potency entry in [7] was “inactive”.
For the compound `CNC(=O)NC(O)C(Cl)(Cl)Cl` (stereo not given), the Potency result in [1], in experiment [2], in [3], in [4], in [5] and in experiment [6] was “inactive” in each case. Further, the Potency entry in [7] and in experiment [8] was “inactive” in each case.
For the compound `CC[C@@H](CO)NC(=O)[C@@H]1C=C2c3cccc4c3c(cn4C)C[C@H]2N(C)C1`, the Potency result in [1], in experiment [2], in experiment [3], in [4], in [5] and in experiment [6] was “inactive” throughout. In addition, the Potency result in [7], in experiment [9] and in experiment [10] was “inactive” each time.
In the case of `CCOC(=O)C(Cl)Cc1cc(-n2nc(C)n(C(F)F)c2=O)c(F)cc1Cl` (stereo not given), the Potency result in experiment [1], in experiment [2], in [3] and in [4] was “inactive” in each case.
For `CCN(CC)CCOC(=O)C(O)(c1ccccc1)c1ccccc1`, the Potency result in experiment [1], in experiment [2], in experiment [3], in experiment [4], in experiment [5] and in experiment [6] was “inactive” each time. Moreover, the Potency entry in experiment [7], in [9], in [10] and in experiment [8] was “inactive” in each case.
For `CC(C)(C)C(=O)Cl`, the Potency entry in [1], in [2], in experiment [3], in experiment [4], in experiment [5] and in experiment [6] was “inactive” throughout. Moreover, the Potency entry in experiment [7] and in [8] was “inactive” in each case.
As for `CON(C)C(=O)Nc1ccc(Br)c(Cl)c1`, the Potency result in [1], in experiment [3], in experiment [4], in experiment [5], in experiment [7] and in experiment [9] was “inactive” in each case. For the same compound, the Potency result in [10] is “inactive”. Moreover, the Potency is 39.9 µM (active) in [2] and 48.6 µM (active) in experiment [6].
Turning to `CN1C(=O)COc2c(C(=O)NC3CN4CCC3CC4)cc(Cl)cc21` (stereo not given), the Potency entry in experiment [1], in [2], in [3], in [4], in experiment [5] and in experiment [6] was “inactive” each time. Also, in experiment [7], the Potency entry is “inactive”.
In the case of `CCN(CC)C1CCCCC1`, the Potency entry in experiment [1], in experiment [2], in [3], in experiment [4], in [5] and in experiment [6] was “inactive” in each case. Also, the Potency entry in experiment [7], in experiment [9] and in experiment [10] was “inactive” throughout.
On to `O=C(O)C(Cl)Br` (stereo not given), for which the Potency result in experiment [1], in [2], in [3], in experiment [4], in experiment [5] and in experiment [6] was “inactive” throughout. Moreover, the Potency entry in experiment [7] and in experiment [8] was “inactive” each time.
With `C/C(=N\NC(=O)Nc1cc(F)cc(F)c1)c1ncccc1C(=O)O`, the Potency result in experiment [1], in [2], in [3], in experiment [4], in [5] and in experiment [6] was “inactive” throughout. Besides, the Potency result in [7] was “inactive”.
Regarding `CCCN1CCC[C@@H]2Cc3[nH]ncc3C[C@H]21`, the Potency entry in experiment [1], in experiment [2], in [3], in experiment [4], in experiment [5] and in experiment [6] was “inactive” in each case. Also, the Potency entry in experiment [7], in experiment [9] and in experiment [10] was “inactive” in each case.
Consider `CS(=O)(=O)c1ccc(C(=O)C2C(=O)CCCC2=O)c(Cl)c1COCC(F)(F)F`, for which the Potency result in experiment [1], in [2], in experiment [3], in experiment [4], in [5] and in experiment [6] was “inactive” throughout. Also, the Potency result in [7], in experiment [9], in experiment [10] and in experiment [8] was “inactive” throughout.
As for `C1CN2CCC1CC2`, the Potency entry in experiment [1], in experiment [2], in [3], in experiment [4], in experiment [5] and in [6] was “inactive” in each case. Further, the Potency result in [7] and in experiment [8] was “inactive” each time.
As for `NNCc1ccccc1`, the Potency entry in experiment [1], in experiment [3], in experiment [4], in experiment [5] and in [7] was “inactive” in each case. Also, the Potency in [2] is 10.2 µM (active); in experiment [6], 62.3 µM (active).
